The text below walks through data of PubChem BioAssay (Tox21).

SMILES strings stand for the structures. Results filed as inconclusive are left out. Activity calls are given as the source filed them. Unless noted, calls come from the whole dose curve; as a rule, active = well fitted curve in the direction sought with a large enough effect in the repeat runs; inconclusive = weak or mixed curves; inactive = no such curve, though single readings can be large; an effect the other way counts as inactive or inconclusive.

Assay [1] is described as follows: qHTS assay to identify small molecule antagonists of the glucocorticoid receptor (GR) signaling pathway - cell viability counter screen (AID 720693). Note: nearly all actives have a fitted effect of over 55% in size.
Assay [2] can be described thus: qHTS assay for identifying genotoxic compounds that show differential cytotoxicity against isogenic chicken DT40 cell lines with known DNA damage response pathways - wild type cell line (AID 743012). Note: nearly all actives have a fitted effect of over 60% in size. Note: potency is the fitted concentration of half-maximal effect. In short, it runs like this: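 Luminescent ATP viability signal (CellTiter-Glo, 30 min RT) recorded after wild type DT40 cells were incubated with compounds for 40 h at 37 C/5% CO2.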
On the technique in general: qHTS replaces the single test concentration by a dilution series.

Assay [3] can be described thus: qHTS assay for identifying genotoxic compounds that show differential cytotoxicity against isogenic chicken DT40 cell lines with known DNA damage response pathways - Rad54/Ku70 mutant cell line (AID 743015). Note: nearly all actives have a fitted effect of over 60% in size. Note: potency is the fitted concentration of half-maximal effect.
Assay [4] is described as follows: qHTS assay to identify small molecule antagonists of the androgen receptor (AR) signaling pathway - cell viability counter screen (AID 743033; note: nearly all actives have a fitted effect of over 45% in size).
Assay [5] can be described thus: qHTS assay to identify small molecule antagonists of the androgen receptor (AR) signaling pathway using the MDA cell line - cell viability counter screen (AID 743041; note: nearly all actives have a fitted effect of over 45% in size). The method in brief:
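In this qHTS counter assay, fluorescence intensity after CellTiter-Fluor addition indicated viability of MDA-kb2 AR-luc cells given compounds and R1881 for 16 h at 37C.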

The target in assay [6] is Androgen receptor (Homo sapiens) (UniProt P10275). The assay is described as follows: qHTS assay to identify small molecule antagonists of the androgen receptor (AR) signaling pathway (AID 743035; active = well fitted inhibition curve with a large enough effect in the signal ratio in the repeat runs, not every such curve was filed as active; the % refers to the signal ratio). In short, it runs like this: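 Quantitative HTS of the Tox21 10K library used HEK293 AR-UAS-bla cells stimulated with R1881 alongside compound for 16 h at 37C, followed by beta-lactamase FRET detection (LiveBLAzer B/G, 2 h, RT).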

Assay [7] shares this target. The experiment in a line: qHTS assay to identify small molecule agonists of the androgen receptor (AR) signaling pathway (AID 743036; active = well fitted activation curve with a large enough effect in the signal ratio in the repeat runs, with a control signal flat, not every such curve was filed as active; the % refers to the signal ratio). In short, it runs like this: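 Activation was read as beta-lactamase FRET signal from LiveBLAzer B/G substrate, added for 2 h at room temperature. Before that, GeneBLAzer AR-UAS-bla GripTite (HEK293) cells had 16 h compound exposure at 37C.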

For assay [8] the target is unchanged. The assay is described as follows: qHTS assay to identify small molecule agonists of the androgen receptor (AR) signaling pathway using the MDA cell line (AID 743040; note: nearly all actives have a fitted effect of over 20% in size). In short, it runs like this:
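Cell-based luciferase reporter: MDA-kb2, MMTV promoter (AR + GR response elements). 16 h compound exposure at 37C; ONE-Glo, 30 min RT, luminescence.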

For assay [9] the target is unchanged. The assay is described as follows: qHTS assay to identify small molecule antagonists of the androgen receptor (AR) signaling pathway using the MDA cell line (AID 743042; note: nearly all actives have a fitted effect of over 55% in size). The method in brief: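 MDA-kb2 cells (human breast carcinoma, stably carrying an MMTV-luciferase reporter responsive to AR and GR) were plated at 3,000 cells/well and preincubated 5 hr at 37C, then given compound plus R1881 agonist for 16 h. ONE-Glo luminescence was read.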

A short description of assay [10]: qHTS assay for identifying genotoxic compounds that show differential cytotoxicity against isogenic chicken DT40 cell lines with known DNA damage response pathways - Rev3 mutant cell line (AID 743014). Note: nearly all actives have a fitted effect of over 55% in size. Note: potency is the fitted concentration of half-maximal effect.

Chain of Androgen receptor (Homo sapiens) (P10275 whole entry, looked up): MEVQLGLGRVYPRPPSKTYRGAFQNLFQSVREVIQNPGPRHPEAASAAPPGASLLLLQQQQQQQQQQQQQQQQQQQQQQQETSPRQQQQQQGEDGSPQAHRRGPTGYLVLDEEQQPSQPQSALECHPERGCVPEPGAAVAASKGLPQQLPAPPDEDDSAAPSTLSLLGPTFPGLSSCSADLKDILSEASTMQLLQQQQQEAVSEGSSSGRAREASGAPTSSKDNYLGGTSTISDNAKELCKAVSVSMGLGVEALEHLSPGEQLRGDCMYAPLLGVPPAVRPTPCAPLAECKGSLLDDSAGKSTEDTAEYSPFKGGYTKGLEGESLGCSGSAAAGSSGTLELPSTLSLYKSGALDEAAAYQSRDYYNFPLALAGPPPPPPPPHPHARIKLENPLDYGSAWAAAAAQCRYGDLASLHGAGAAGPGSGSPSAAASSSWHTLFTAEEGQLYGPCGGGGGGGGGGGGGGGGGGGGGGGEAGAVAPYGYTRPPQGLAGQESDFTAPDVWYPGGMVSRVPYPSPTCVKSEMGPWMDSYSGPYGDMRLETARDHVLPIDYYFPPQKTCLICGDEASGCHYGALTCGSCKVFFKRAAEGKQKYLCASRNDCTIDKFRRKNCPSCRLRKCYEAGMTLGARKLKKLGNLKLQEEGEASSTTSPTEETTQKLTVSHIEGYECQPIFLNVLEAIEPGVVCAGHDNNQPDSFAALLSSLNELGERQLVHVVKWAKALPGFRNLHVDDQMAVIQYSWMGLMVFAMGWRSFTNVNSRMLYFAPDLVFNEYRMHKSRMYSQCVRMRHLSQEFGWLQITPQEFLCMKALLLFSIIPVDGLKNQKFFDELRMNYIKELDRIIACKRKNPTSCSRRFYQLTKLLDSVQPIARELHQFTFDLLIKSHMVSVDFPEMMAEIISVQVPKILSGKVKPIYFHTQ

For the compound `CCCCOC(=O)c1ccccc1C(=O)OCC(CC)CCCC` (stereo not given), the Potency result in assay [1], in assay [2], in assay [3], in [4] and in assay [5] was “inactive” in each case.
In the case of `CCOC(=O)C1=C(C)NC(C)=C(C(=O)OC)C1c1cccc([N+](=O)[O-])c1` (stereo not given), the Potency result in assay [1], in assay [4] and in assay [5] was “inactive” in each case. Besides, in assay [2], the Potency was 26.6 µM (active).
For `Cc1cc(NC(=O)C(=O)O)cc(C)c1Oc1ccc(O)c2c1CCC2`, the Potency result in assay [1], in assay [2], in assay [3], in assay [6], in assay [8] and in [5] was “inactive” each time. Moreover, the Potency entry in assay [9] was “inactive”. Further, the call in assay [7] was inactive.
Take `O=C(O)[C@@H]1[C@H]2C[C@H]3c4[nH]c5ccccc5c4CCN3C[C@@H]2CC[C@@H]1O`: the Potency result in assay [1], in assay [10], in [4], in assay [6], in assay [8] and in assay [5] was “inactive” each time. Moreover, the Potency result in assay [9] is “inactive”.
In the case of `CC[C@H](C)[C@H](N)C(=O)O`, the Potency entry in [1], in assay [2], in [3], in [4] and in [5] was “inactive” in each case.
For `CN(C)CCCNCCCN`, the Potency entry in assay [1], in [2], in [4] and in assay [5] was “inactive” throughout.
On to `CCOC(=O)CC(=O)c1cc(F)c(Cl)nc1Cl`, for which the Potency result in assay [1], in [10], in assay [3], in assay [4] and in [5] was “inactive” throughout.
For `CCN(CC)CCOC(=O)C1(c2ccccc2)CCCC1`, the Potency entry in assay [1], in assay [6], in assay [8], in assay [5] and in assay [9] was “inactive” throughout. Also, the Potency in [2] is 26.6 µM (active); in [3] it was 23.7 µM (active). For the same compound, the result in assay [7] was inactive.
For `CC(C)c1ccc2c(C(C)C)cc(C(C)C)c(S(=O)(=O)O)c2c1`, the Potency result in assay [1], in [10], in assay [3], in assay [4], in [6] and in assay [8] was “inactive” in each case. Moreover, the Potency result in assay [5] and in [9] was “inactive” each time.
Turning to `C=CC(=O)OCCOC(=O)CCC(=O)O`, the Potency result in assay [1], in assay [10], in assay [3] and in [5] was “inactive” in each case.
As for `CCOC(=O)C1=NN(c2ccccc2)C(=O)C1`, the Potency entry in assay [1], in [2] and in assay [5] was “inactive” in each case.
Take `CN(C)C/C=C(/c1ccc(Br)cc1)c1cccnc1`: the Potency entry in assay [1], in assay [4] and in [5] was “inactive” each time. Further, the Potency in assay [2] is 29.8 µM (active).
Regarding `O=C(O)C1CCC(C(=O)O)CC1` (stereo not given), the Potency entry in assay [1] was “inactive”. Moreover, the Potency in assay [10] was 60.9 µM (active); in [3] it was 68.4 µM (active).
Turning to `O=C1c2cccc(O)c2C(=O)c2c(O)cc(CO)cc21`, the Potency entry in [1], in [2], in assay [4] and in assay [5] was “inactive” in each case. Also, the Potency in assay [3] is 24.3 µM (active).
For the compound `OCC1CC2CC1C1CCC(CO)C21` (stereo not given), the Potency result in assay [1] and in [4] was “inactive” in each case. The Potency in assay [10] was 54.5 µM (active).
Take `Cn1c(N)nc2nc[nH]c2c1=O`: the Potency entry in assay [1], in [10], in assay [4] and in [5] was “inactive” each time.
Take `CCN(CC)CCNC(C(=O)OCCC(C)C)c1ccccc1` (stereo not given): the Potency entry in [1] and in [5] was “inactive” throughout. For the same compound, the Potency in [2] is 26.6 µM (active).
As for `CC1=CCC(C(C)C)C=C1` (stereo not given), the Potency entry in assay [1], in assay [2] and in assay [5] was “inactive” throughout.
In the case of `OCCC1CCCCN1` (stereo not given), the Potency result in [1], in assay [10], in [3], in assay [4] and in assay [5] was “inactive” in each case.
Take `CCCCCc1ccc(N)cc1`: the Potency result in assay [1], in assay [2] and in assay [4] was “inactive” each time.
`CCCc1ccccc1`: the Potency entry in assay [1], in [10], in [3] and in [5] was “inactive” throughout.
In the case of `CN1CCC(=C2c3ccccc3C=Cc3ccccc32)CC1`, the values for the Potency in assay [2], in assay [10] and in assay [3] were 7.5 µM (active), 10.6 µM (active) and 13.3 µM (active), respectively. Also, in [4], the Potency entry is “inactive”.
With `O=S1(=O)N=C(O)c2ccccc21`, the Potency entry in assay [2], in assay [10], in [3], in [4] and in assay [5] was “inactive” throughout.
Regarding `CC(C)(C)c1ccc(S)cc1`, the Potency result in assay [1] and in assay [5] was “inactive” throughout.
`CCC(=O)OC(C)(C)C1CC=C(C)CC1` (stereo not given): the Potency result in assay [1] and in assay [5] was “inactive” in each case. Also, the Potency in [10] is 48.6 µM (active).
Turning to `C=C(C)C(=O)OCCOc1ccccc1`, the Potency result in [1], in assay [8], in assay [5] and in [9] was “inactive” in each case. Moreover, the compound was called inactive in assay [7].
Regarding `CC(C)(C)C(=O)OCOP(=O)(COCCn1cnc2c(N)ncnc21)OCOC(=O)C(C)(C)C`, the Potency entry in assay [1], in [4] and in assay [5] was “inactive” throughout.
